A short description of experiment [1]: qHTS assay to identify small molecule agonists of the peroxisome proliferator-activated receptor delta (PPARd) signaling pathway - cell viability counter screen (AID 743211). Further: nearly all actives have a fitted effect of over 55% in size. Summed up: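 Viability of GeneBLAzer PPARd UAS-bla HEK293H cells was assessed after 17 h compound incubation at 37C, using CellTiter-Glo reagent added after the reporter read and luminescence recorded 30 min later.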
A general note: qHTS replaces the single test concentration by a dilution series.

Experiment [2] addresses Peroxisome proliferator-activated receptor delta (Homo sapiens) (UniProt Q03181). The experiment can be described thus: qHTS assay to identify small molecule agonists of the peroxisome proliferator-activated receptor delta (PPARd) signaling pathway (AID 743212; calls by dose curve;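 further: HEK293H cells with PPARd UAS beta-lactamase reporter GeneBLAzer system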). The gist of the method: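 Beta-lactamase reporter read by fluorescence (LiveBLAzer B/G FRET, 2 h, room temperature). Test agents, in DMSO, incubated at 37 C with PPARd-bla HEK293H cells.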

Experiment [3] is described as follows: qHTS assay to identify small molecule antagonists of the peroxisome proliferator-activated receptor delta (PPARd) signaling pathway - cell viability counter screen (AID 743213). Further: nearly all actives have a fitted effect of over 50% in size. The gist of the method:
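CellTiter-Glo was added to PPARd-bla HEK293H wells following 17 h compound treatment in the presence of 300 nM L165041. Luminescence was recorded after 30 min at room temperature.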

Experiment [4] concerns the target Peroxisome proliferator-activated receptor delta (Homo sapiens) (UniProt Q03181). The experiment in a line: qHTS assay to identify small molecule antagonists of the peroxisome proliferator-activated receptor delta (PPARd) signaling pathway (AID 743215; active means well fitted inhibition curve with a large enough effect in the signal ratio in the repeat runs, not every such curve was filed as active; the % refers to the signal ratio;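 further: cells stimulated with agonist L165041 at 300 nM final during compound exposure; series mostly up to about 62 µM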). The gist of the method: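 Fluorescence from cleaved LiveBLAzer B/G FRET substrate (2 h, room temperature) reports PPARd-driven beta-lactamase in HEK293H UAS-bla cells. Cells had been treated 17 h at 37 C with compound plus 300 nM final L165041.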

The nature of experiment [5]: qHTS assay to identify small molecule agonists of the farnesoid-X-receptor (FXR) signaling pathway - cell viability counter screen (AID 743218). Further: nearly all actives have a fitted effect of over 45% in size. Summed up: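 Readout: CellTiter-Glo luminescence, 30 min RT, multiplexed after the FXR-bla FRET reading. HEK 293T FXR-UAS-bla cells received compound 5 h post-plating and were incubated 16 h at 37 C.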
Experiment [6] in a line: qHTS assay to identify small molecule antagonists of the farnesoid-X-receptor (FXR) signaling pathway - cell viability counter screen (AID 743221; active means well fitted cell-killing curve with a large enough effect in the repeat runs, not every such curve was filed as active; further: nearly all actives have a fitted effect of over 50% in size). The gist of the method: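 Quantitative HTS of the Tox21 10K library run in parallel with the beta-lactamase reporter read. HEK 293T cells carrying a UAS-driven bla reporter got compound and 50 uM CDCA (final) for 16 h; ATP-based luminescence followed.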

A short description of experiment [7]: qHTS assay to identify small molecule agonists of the vitamin D receptor (VDR) signaling pathway - cell viability counter screen (AID 743224). Further: series mostly up to about 63 µM; nearly all actives have a fitted effect of over 50% in size. Summed up: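 In parallel with the bla FRET readout, cytotoxicity toward VDR-bla cells after 16 h compound exposure was assessed by CellTiter-Glo, with luminescence recorded after a 30 min room-temperature incubation.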

The nature of experiment [8]: qHTS assay to identify small molecule antagonists of the vitamin D receptor (VDR) signaling pathway - cell viability counter screen (AID 743225). Further: nearly all actives have a fitted effect of over 50% in size. The gist of the method:
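Cells (VDR-UAS-bla HEK 293T) are plated, rested 4 h at 37C, dosed with compound and 3 nM final 1-alpha,25-dihydroxy vitamin D3, and incubated 16 h. Viability is taken from CellTiter-Glo luminescence in the reporter wells.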

Experiment [9] in a line: qHTS assay to identify small molecule agonists of the NFkB signaling pathway (AID 1159509; active means well fitted curve in the direction sought with a large enough effect in the signal ratio in the repeat runs, not every such curve was filed as active; the % refers to the signal ratio; further: series mostly up to about 61 µM). Summed up: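 Beta-lactamase reporter assay run in quantitative high-throughput format on an NF-kB-responsive ME-180 line, with 5 hr compound treatment and a FRET-based blue/green fluorescence readout.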
Experiment [10] is described as follows: qHTS assay to identify small molecule agonists of the NFkB signaling pathway - cell viability counter screen (AID 1159515; calls by dose curve; further: series mostly up to about 61 µM; nearly all actives have a fitted effect of over 55% in size). Summed up:
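Plate 2,000 NFkB-bla ME-180 cells/well; incubate overnight. Add compounds, 5 hr at 37 C. Add FRET substrate, 1.5 hr RT. Add CellTiter-Glo, 30 min RT; read luminescence.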

Experiment [11] can be described thus: qHTS assay to identify small molecule agonists of the endoplasmic reticulum stress response signaling pathway - cell viability counter screen (AID 1159517; calls by dose curve; further: nearly all actives have a fitted effect of over 50% in size; further: potency means the concentration at half of the fitted maximal effect). Summed up: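 Cytotoxicity of test compounds toward ESRE-bla HeLa cells was assessed after 5 hr exposure. The luminescent CellTiter-Glo signal was measured 30 min after reagent addition.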
The nature of experiment [12]: qHTS assay to identify small molecule antagonists of the retinoid-related orphan receptor gamma (ROR-gamma) signaling pathway - cell viability counter screen (AID 1159520). Further: nearly all actives have a fitted effect of over 50% in size. Further: potency means the concentration at half of the fitted maximal effect. The gist of the method: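 Tet-on ROR gamma CHO cells (1,000/well) were plated 4 hr, given compounds in DMSO for 2 hr at 37 C, then induced with 1 uM final doxycycline for 16 hr. Viability was read as ATP by CellTiter-Glo luminescence after 30 min.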

The target of experiment [13] is Nuclear receptor ROR-gamma (Homo sapiens) (UniProt P51449). The experiment in a line: qHTS assay to identify small molecule antagonists of the retinoid-related orphan receptor gamma (ROR-gamma) signaling pathway (AID 1159521; further: nearly all actives have a fitted effect of over 50% in size; further: potency means the concentration at half of the fitted maximal effect). The gist of the method: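 RORγ antagonism is scored from reduced reporter luminescence in Tet-on CHO cells. Induction used 1 uM final doxycycline hyclate for 16 h at 37 C, following a 2 h compound exposure.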

Experiment [14] can be described thus: qHTS assay to identify small molecule agonists of the AP-1 signaling pathway - cell viability counter screen (AID 1159525; calls by dose curve; further: nearly all actives have a fitted effect of over 55% in size). The gist of the method:
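Each titration point was normalised to DMSO and tetra n-octyl ammonium bromide controls. The read was Cell Titer Glo luminescence after 30 min at RT, following 5 h compound exposure of ME-180 AP-1-bla cells at 37 °C.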

The nature of experiment [15]: qHTS assay to identify small molecule agonists of the AP-1 signaling pathway (AID 1159526; calls by dose curve).
Experiment [16] has as its target Bile acid receptor (Homo sapiens) (UniProt Q96RI1). The experiment in a line: qHTS assay to identify small molecule antagonists of the farnesoid-X-receptor (FXR) signaling pathway (AID 743217; active means well fitted inhibition curve with a large enough effect in the signal ratio in the repeat runs, not every such curve was filed as active; the % refers to the signal ratio). The gist of the method:
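FRET fluorescence after 2 h room-temperature LiveBLAzer loading gives the readout. Prior step: FXR-bla HEK 293T cells, seeded and incubated 5 h, received test compounds plus 50 uM final CDCA for 16 h at 37 °C.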

For experiment [17] the target is unchanged. The experiment can be described thus: qHTS assay to identify small molecule agonists of the farnesoid-X-receptor (FXR) signaling pathway (AID 743220; active means well fitted activation curve with a large enough effect in the signal ratio in the repeat runs, not every such curve was filed as active; the % refers to the signal ratio). Summed up: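 FXR-UAS-bla HEK 293T cells carrying a UAS-driven beta-lactamase reporter were plated for 5 h at 37C/5% CO2, then exposed to DMSO-dissolved Tox21 10K compounds for 16 h at 37C. A LiveBLAzer B/G FRET substrate was loaded for 2 h at room temperature before fluorescence reading.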

The target in experiment [18] is Vitamin D3 receptor (Homo sapiens) (UniProt P11473). The experiment can be described thus: qHTS assay to identify small molecule agonists of the vitamin D receptor (VDR) signaling pathway (AID 743222; calls by dose curve). The gist of the method: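 Following 4 h attachment at 37C, VDR-bla cells (2,000 per well) received DMSO-dissolved compounds or controls. After 16 h incubation, LiveBLAzer B/G FRET substrate was added and fluorescence read 2 h later at room temperature.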

Experiment [19] has the same target. The experiment can be described thus: qHTS assay to identify small molecule antagonists of the vitamin D receptor (VDR) signaling pathway (AID 743223; active means well fitted inhibition curve with a large enough effect in the signal ratio in the repeat runs, not every such curve was filed as active; the % refers to the signal ratio). Summed up: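 Fluorescence from LiveBLAzer B/G FRET substrate, read after 2 h at room temperature, reflects beta-lactamase reporter activity in VDR-bla cells treated 16 h at 37C with compounds and agonist 1alpha,25-dihydroxyvitamin D3 (3 nM final).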

Experiment [20] can be described thus: qHTS assay to identify small molecule agonists of the endoplasmic reticulum stress response signaling pathway (AID 1159516; active means well fitted activation curve with a large enough effect in the signal ratio in the repeat runs, not every such curve was filed as active; the % refers to the signal ratio). The gist of the method: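 Beta-lactamase expression from the ER stress response element in HeLa reporter cells is quantified with the LiveBLAzer B/G FRET substrate, read at 405 nm excitation after 2 hr at room temperature, following 5 hr compound treatment at 37 C.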

Our source for the Potency and outcome values is PubChem BioAssay (Tox21).

Results filed as inconclusive are left out. Active and inactive are the calls of the source. Unless noted, the call rests on the fitted dose curve; in most records, active means well fitted curve in the direction sought with a large enough effect in the repeat runs; inconclusive means weak or mixed curves; inactive means no such curve, though single readings can be large; an effect the other way counts as inactive or inconclusive.

Peroxisome proliferator-activated receptor delta (Homo sapiens), sequence (Q03181 whole entry, looked up): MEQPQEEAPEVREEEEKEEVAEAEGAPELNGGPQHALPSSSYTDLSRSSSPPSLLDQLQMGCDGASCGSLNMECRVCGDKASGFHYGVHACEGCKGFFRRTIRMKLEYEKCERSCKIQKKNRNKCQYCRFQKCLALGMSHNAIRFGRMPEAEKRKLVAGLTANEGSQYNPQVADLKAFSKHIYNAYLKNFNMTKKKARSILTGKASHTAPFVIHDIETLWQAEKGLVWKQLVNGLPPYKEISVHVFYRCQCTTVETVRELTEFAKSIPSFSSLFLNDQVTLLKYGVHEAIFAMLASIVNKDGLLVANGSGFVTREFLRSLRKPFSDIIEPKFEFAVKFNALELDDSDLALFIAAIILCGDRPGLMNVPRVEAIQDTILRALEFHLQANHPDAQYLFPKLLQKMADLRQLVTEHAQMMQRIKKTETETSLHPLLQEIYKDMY
Bile acid receptor (Homo sapiens), sequence (Q96RI1 whole entry, looked up): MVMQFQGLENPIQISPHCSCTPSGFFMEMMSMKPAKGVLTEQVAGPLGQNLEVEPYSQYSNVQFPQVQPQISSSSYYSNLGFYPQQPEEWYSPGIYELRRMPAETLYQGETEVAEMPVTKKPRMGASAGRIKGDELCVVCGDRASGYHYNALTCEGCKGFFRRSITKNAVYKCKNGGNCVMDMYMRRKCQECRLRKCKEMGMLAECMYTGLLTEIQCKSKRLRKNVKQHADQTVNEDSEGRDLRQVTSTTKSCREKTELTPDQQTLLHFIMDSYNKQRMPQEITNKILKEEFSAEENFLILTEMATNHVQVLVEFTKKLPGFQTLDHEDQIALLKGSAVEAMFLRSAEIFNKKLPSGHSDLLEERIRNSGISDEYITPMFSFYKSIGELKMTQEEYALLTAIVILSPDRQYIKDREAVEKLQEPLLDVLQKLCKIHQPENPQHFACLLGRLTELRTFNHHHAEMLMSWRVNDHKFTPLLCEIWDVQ
Vitamin D3 receptor (Homo sapiens), sequence (P11473 whole entry, looked up): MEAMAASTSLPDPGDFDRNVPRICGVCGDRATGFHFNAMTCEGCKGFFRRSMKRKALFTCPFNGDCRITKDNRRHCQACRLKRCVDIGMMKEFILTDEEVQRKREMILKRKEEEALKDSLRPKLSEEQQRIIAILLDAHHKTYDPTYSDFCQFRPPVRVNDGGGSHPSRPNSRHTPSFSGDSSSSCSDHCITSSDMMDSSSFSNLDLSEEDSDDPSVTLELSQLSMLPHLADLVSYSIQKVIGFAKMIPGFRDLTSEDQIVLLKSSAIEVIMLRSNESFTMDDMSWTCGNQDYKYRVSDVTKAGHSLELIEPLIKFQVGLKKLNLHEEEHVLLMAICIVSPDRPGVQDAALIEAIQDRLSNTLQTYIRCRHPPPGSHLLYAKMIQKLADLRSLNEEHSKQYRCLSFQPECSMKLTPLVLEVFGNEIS

As to `COc1ccc(CCN(C)CCCN2CCc3cc(OC)c(OC)cc3CC2=O)cc1OC`, the Potency entry in experiment [1], in experiment [3], in experiment [4], in experiment [5], in [6] and in experiment [7] was “inactive” throughout. The Potency entry in experiment [8], in [10], in experiment [11], in experiment [12], in experiment [13] and in [14] was “inactive” each time. The outcome in experiment [2], in experiment [9] and in [15] was inactive.
In the case of `CC(C)C(O)C(C)(C)CO` (centres undefined), the Potency entry in experiment [1], in experiment [3], in experiment [5], in [17], in experiment [6] and in [7] was “inactive” throughout. For the same compound, the Potency entry in experiment [8], in [10], in [20] and in [14] was “inactive” each time. The compound was called inactive in experiment [2], in experiment [16], in [18], in experiment [19] and in experiment [9]. Further, the Potency in experiment [13] is 22.4 µM (active).
As to `Nc1cccc2c(N)cccc12`, the Potency result in [1], in experiment [7], in [10], in experiment [20] and in experiment [13] was “inactive” throughout. Besides, the compound was classed as inactive in experiment [2], in experiment [16] and in experiment [9].
On to `O=C(O)c1cc(Cl)cc(Cl)c1O`, for which the Potency result in [1], in [3], in [4], in [7], in experiment [8] and in experiment [10] was “inactive” throughout. The Potency entry in [20], in [12] and in experiment [14] was “inactive” throughout. Also, the call in experiment [18], in experiment [19], in [9] and in experiment [15] was inactive.
For `COC1CCC=CO1` (centres undefined), the Potency entry in experiment [1], in experiment [3], in [4], in experiment [5], in experiment [6] and in experiment [7] was “inactive” in each case. In addition, the Potency entry in experiment [8], in experiment [10], in [12], in [13] and in experiment [14] was “inactive” in each case. Moreover, the call in experiment [2], in experiment [9] and in experiment [15] was inactive. Besides, the Potency in experiment [11] is 55.3 µM (active).
As to `CC(CO)(CO)C(=O)O`, the Potency result in experiment [1], in [3], in [5], in experiment [17], in experiment [6] and in experiment [7] was “inactive” in each case. Further, the Potency result in experiment [8], in [10], in experiment [11], in [12], in experiment [13] and in experiment [14] was “inactive” in each case. Also, the outcome in experiment [2], in [16], in experiment [18], in [19], in [9] and in experiment [15] was inactive.
For the compound `C1=CCC2CC=CC2C1` (centres undefined), the Potency result in experiment [1], in experiment [3], in [4], in experiment [5], in experiment [17] and in experiment [6] was “inactive” throughout. The Potency entry in experiment [7], in experiment [8], in experiment [10], in experiment [11], in experiment [12] and in experiment [13] was “inactive” in each case. The Potency result in experiment [14] was “inactive”. Further, the compound was called inactive in experiment [2], in experiment [16], in experiment [18], in experiment [19], in experiment [9] and in experiment [15].
As to `CC1=CC[C@@]23C[C@@H]1C(C)(C)[C@@H]2CC[C@H]3C`, the Potency result in [1], in experiment [3], in [5], in [6], in experiment [7] and in [8] was “inactive” each time. Moreover, the Potency entry in [10], in experiment [11], in [12], in [13] and in [14] was “inactive” each time. For the same compound, the outcome in [9] and in experiment [15] was inactive.
On to `O=[N+]([O-])C1(Br)COCOC1`, for which the Potency result in experiment [5], in [6], in experiment [8], in [10], in experiment [11] and in experiment [14] was “inactive” each time. The call in experiment [18], in experiment [9] and in experiment [15] was inactive. Moreover, the Potency in [12] and in experiment [13] was 24.3 µM (active) in each case.
Regarding `CCCCCCCCCCCCCC(=O)OCC(O)CO` (centres undefined), the compound was classed as inactive in experiment [2], in experiment [16], in experiment [18], in [9] and in [15]. The Potency entry in experiment [3], in experiment [4], in experiment [5], in experiment [6], in experiment [7] and in experiment [10] was “inactive” throughout. Besides, the Potency result in experiment [11], in experiment [12], in experiment [13] and in [14] was “inactive” in each case.
`O=C(O)c1cccc(C[C@@H]2COc3ccc(OCc4nc5cc(F)ccc5s4)cc3[C@@H]2O)c1`: the Potency entry in experiment [1], in [3], in [5], in experiment [6], in [7] and in experiment [8] was “inactive” throughout. The Potency entry in experiment [10], in experiment [11], in experiment [12], in [13] and in [14] was “inactive” in each case. Also, the call in experiment [18], in [19], in experiment [9] and in experiment [15] was inactive.
For the compound `CC(C)(C)CCCCCCOC(=O)c1ccccc1C(=O)OCCCCCCC(C)(C)C`, the Potency result in [1], in experiment [4], in experiment [5], in [6], in experiment [7] and in [8] was “inactive” throughout. The Potency entry in experiment [10], in experiment [11], in experiment [12], in [13] and in [14] was “inactive” throughout. Besides, the compound was classed as inactive in experiment [2], in experiment [16], in [19], in [9] and in [15].
